# Screening results deposited in PubChem BioAssay by The Scripps Research Institute Molecular Screening Center.
# The sample as a whole holds a higher share of hits than the screen did.
# TbREL1 primary: TbREL1 RNA ligase inhibitors, primary screen, biochemical, FRET fluorescence | inhibition, % at 9.66 µM | AID 1117264, 2014 | TbREL1 RNA ligation | actives 0.49% (n = 89,000) | RNA-editing ligase 1, mitochondrial (Trypanosoma brucei brucei), P86926;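 active = inhibition above the mean inhibition across all screened compounds plus 3 SD, cut at about 11% in these data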;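 also: 0% = plate median of test wells and 100% = NSC42067 control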
# Target sequence (P86926 whole entry, looked up): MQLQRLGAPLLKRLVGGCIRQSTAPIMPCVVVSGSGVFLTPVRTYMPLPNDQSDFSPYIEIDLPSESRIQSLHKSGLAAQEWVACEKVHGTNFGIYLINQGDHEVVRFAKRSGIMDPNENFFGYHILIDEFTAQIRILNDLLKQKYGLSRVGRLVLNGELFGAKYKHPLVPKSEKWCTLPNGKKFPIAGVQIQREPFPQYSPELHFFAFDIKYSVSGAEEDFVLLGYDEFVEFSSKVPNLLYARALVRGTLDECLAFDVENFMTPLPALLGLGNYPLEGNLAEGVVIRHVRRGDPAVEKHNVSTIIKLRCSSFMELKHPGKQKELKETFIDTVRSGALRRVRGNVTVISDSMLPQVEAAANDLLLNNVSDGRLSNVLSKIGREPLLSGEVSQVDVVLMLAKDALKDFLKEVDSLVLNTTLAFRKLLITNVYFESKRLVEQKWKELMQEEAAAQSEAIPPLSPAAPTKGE
# TbREL1 confirm: TbREL1 RNA ligase inhibitors, confirmation, biochemical, FRET fluorescence, triplicate. shares compounds with TbREL1 primary. TbREL1 RNA ligation. inhibition, % at 9.66 µM. actives 37% (n = 390). AID 1117282, 2014;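 active = mean inhibition across replicates above a set limit taken from the earlier primary screen, cut at about 11% in these data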;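 also: 0% = REL1 with substrate and DMSO and 100% = REL1 plus control inhibitor NSC42067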
# * hit, by the source's call.
SMILES,TbREL1 primary,others
CCC(C)NC(=O)CNS(=O)(=O)c1ccc(C)cc1 (stereo not given),0,
COc1ccc(C(CCNCc2ccc(OC(C)C)cc2)c2ccccc2OC)cc1 (stereo not given),15*,TbREL1 confirm=19*
COc1ccc(-n2c(SCC(=O)Nc3ccc(Oc4ccccc4)cc3)nnc2-c2ccco2)cc1,2,
O=S(=O)(c1cc(C(F)(F)F)ccc1Cl)N1CCN(c2ncnc3ccccc23)CC1,-2,
CC(C)C[C@H](NC(=O)c1nc[nH]c1C(=O)N[C@@H](CC(C)C)C(=O)OCc1ccccc1)C(=O)OCc1ccccc1,2,
O=C(CSc1nnc(-c2ccccc2)n1Cc1ccco1)Nc1ccc(OCc2ccccc2)cc1,5,
C=CCN=C1NC(c2ccccc2C(F)(F)F)C(C(=O)OC)=C(C)N1Cc1ccc(C(F)(F)F)cc1 (stereo not given),14*,TbREL1 confirm=18*
Cc1ccc(OCC(O)Cn2c(=N)n(CCN3CCCCC3)c3ccccc32)cc1 (stereo not given),9,
O=C(Nc1ccc(F)cc1)OCc1cn(Cc2ccccc2)nn1,-2,
N#Cc1ccccc1NC(=S)Nc1ccc(F)cc1,3,
Nn1c(SCC(=O)Nc2c(Cl)cccc2Cl)nncc1=O,-1,
COc1ccccc1CNC(=O)N(CCc1c(C)[nH]c2ccccc12)Cc1cccs1,2,
CC(C)(C)CC(=O)Nc1nnc(SCC(=O)NC2CCCC2)s1,1,
Nc1[nH]c(C(=O)c2ccccc2)c(-c2ccc(O)cc2)c1C(=O)NCCc1c[nH]c2ccccc12,-5,
CC(C)C[C@@H](CNCC(=O)[C@H](C)NC(=O)c1[nH]cnc1C(=O)N[C@@H](C)CN)NC(=O)c1nc[nH]c1C(=O)N[C@@H](Cc1ccccc1)C(=O)O,11*,TbREL1 confirm=6
O=C(N[C@H](C(=O)N1CCC[C@H]1C(=O)NCc1ccccc1)C1CCCCC1)c1ccccc1,-2,
O=S(=O)(c1ccc(F)cc1)N1CCC(c2nc3ccccc3o2)CC1,0,
COC(=O)[C@]12CCCCC=C1N(Cc1ccc(OC)cc1)C(=O)[C@@H]2CC(=O)NCC1CCCCC1,-3,
CCCCNC(=O)NS(=O)(=O)c1ccc(NC(=O)CSc2ncnc3scc(-c4ccc(C)cc4)c23)cc1,-3,
O=C(Nc1ccc(F)cc1)OCc1cn(Cc2c(F)cccc2F)nn1,-1,
COc1ccc(-c2cnnc(N/N=C/c3ccc(OC)c(OC)c3)n2)cc1,11*,TbREL1 confirm=-2
Cc1cc(Nc2cc(F)c(F)c(F)c2)cc(=O)n1-c1cc(F)c(F)c(F)c1,0,
O=C(CN1C(=O)c2ccc([N+](=O)[O-])cc2C1=O)NCc1ccco1,12*,TbREL1 confirm=2
O=C(COC(=O)c1ccc(Sc2ncn[nH]2)c([N+](=O)[O-])c1)Nc1cccc(Cl)c1F,-4,
O=C(Nc1ccc(F)cc1)OCc1cn(Cc2ccc(Cl)cc2)nn1,-2,
SMILES,TbREL1 primary,others
O=C(CN1CCN(S(=O)(=O)c2ccc(F)cc2)CC1)Nc1ccccc1C(=O)NC1CC1,-1,
COCCCNC(=O)CSc1nnc(-c2ccncc2)n1-c1ccc(OC)cc1,1,
O=C(CSc1nnc(-c2ccccn2)n1-c1ccccc1)c1ccc(Cl)c(Cl)c1,-1,
O=C(c1cc(F)ccc1F)N1CCCC(c2nc(-c3cccs3)no2)C1 (stereo not given),-4,
COc1cc2c(cc1OC)C(c1ccc(Cl)cc1)=NCC2,2,
O[C@@H](Cc1ccccc1)[C@@H](/C=C/c1ccccc1)NCCc1ccccc1,11*,TbREL1 confirm=10
O=C(C[n+]1cc2ccccc2c2ccccc21)c1ccccc1,13*,TbREL1 confirm=9
CC(=O)OC12CCCN(C1)/C(=C/c1cccc(Cl)c1)C2 (stereo not given),5,
O=S(=O)(c1sccc1Br)n1c(CN2CCOCC2)nc2ccccc21,-4,
Cc1ccc(-n2c3c(c(O)c(-c4ccccc4)c2=O)C(=O)CC(C)(C)C3)cc1,-1,
CC1CCN(c2ccc(C(=O)O)cc2NS(=O)(=O)c2ccccc2)CC1,8,
C#CCOCCOCCOCCNc1nc(N2CCN(C(=O)[C@H](CCCCN)n3cc([C@@H](N)[C@H](C)CC)nn3)CC2)nc(N2CCN(C(=O)[C@H](CCC(=O)O)n3cc([C@@H](N)CCCCN)nn3)CC2)n1,4,
Cc1ccccc1CN1CCCCC(NC(=O)c2cccc(F)c2)C1=O (stereo not given),-2,
O=C(N[C@@H](Cc1ccccc1)C(=O)N1CCC2CCN(S(=O)(=O)c3ccccc3)CC21)[C@@H]1CCCN1 (stereo not given in full),4,
COC(=O)C1=C(C)N(Cc2cccc(C(F)(F)F)c2)C(=NCc2ccc(C(F)(F)F)cc2)NC1c1ccccc1C(F)(F)F (stereo not given),18*,TbREL1 confirm=22*
CCOC(=O)[C@]12CCCC=C1N(Cc1ccc(OC)cc1)C(=O)[C@@H]2CC(=O)NCc1ccccc1,-4,
CN(C)CCNc1ncnc2ccccc12,1,
O=C(CC1CCCC1)N[C@H](C(=O)N1CCC[C@H]1C(=O)NC1CCCC1)C1CCCCC1,0,
O=C(Nc1ccccn1)c1cc2cc([N+](=O)[O-])ccc2s1,1,
O=S(=O)(c1ccc(Br)cc1)N1CCN=C1SCc1cccc(F)c1,11*,TbREL1 confirm=3
Cc1ccc(-c2cc(-c3nnc4sc(Cc5cccs5)nn34)[nH]n2)cc1,-5,
O=C(CSc1nnc(-c2ccco2)c(-c2ccco2)n1)Nc1ccccc1,24*,TbREL1 confirm=8
Cc1ccc(C)c(OCCCNCc2ccccc2)c1,10,
CCN=C1NC(c2ccccc2C(F)(F)F)C(C(=O)OC)=C(C)N1C (stereo not given),-3,
COC(=O)C1=C(C)N(C)C(=NCc2cccc(C(F)(F)F)c2)NC1c1ccccc1C(F)(F)F (stereo not given),11,
SMILES,TbREL1 primary,others
Cc1ccc(-n2c(SCc3cccc(F)c3)nc3ccccc3c2=O)cc1,-2,
CCn1c(SCC(=O)NN=Cc2cccc(OCc3ccccc3)c2)nnc1-c1ccc(OC)c(OC)c1,5,
Cc1cc(C)n(CCC(=O)N/N=C/c2ccccc2O)n1,1,
Oc1ccc(Cl)c2cccnc12,1,
Cc1c(NC(=O)CN2C(=O)c3ccc([N+](=O)[O-])cc3C2=O)c(=O)n(-c2ccccc2)n1C,-2,
Cc1ccc(CN2CCCCC(NC(=O)c3ccc(N(C)C)cc3)C2=O)cc1 (stereo not given),0,
CCSc1nnc(NC(=O)CSC2=NN3CCCC(=O)N=C3S2)s1,15*,TbREL1 confirm=1
CN(C(=O)c1ccccc1C(=O)OCC(=O)c1ccc(F)c(F)c1)C1CCCCC1,12*,TbREL1 confirm=2
c1cc2ccn(CC3CC3)c2cc1-c1ccc2ccn(CC3CC3)c2c1,-1,
CS(=O)(=O)c1ccc(C(=O)Nc2nc(-c3ccco3)c(-c3ccco3)s2)cc1,82*,TbREL1 confirm=6
COc1ccc(-c2cc(C(=O)NN=Cc3ccc(O)c(OC)c3)[nH]n2)cc1,3,
O=C(CN1CCN(Cc2ccccc2)CC1)Nc1ccc(-n2cnnn2)cc1,-1,
CC(C)CNC(=O)COC(=O)c1c2c(nc3ccccc13)/C(=C\c1cccs1)CC2,-4,
